The supplement of paper PMC7057948, “A genome-wide approach for identification and characterisation of metabolite-inducible systems” (Nature Communications, 2020)

system: OapR/P_H16_RS01330 beta-alanine biosensor (pEH147); test: relative induction of RFP reporter vs primary effector; higher = stronger activation; conditions: inducer concentration 5 mM; 6 h; Cupriavidus necator H16; minimal medium + 0.4% gluconate
Experimental: (§1)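 Orthogonality screen of 21 primary inducers against 21 transcription factor/inducible promoter–mRFP biosensors in C. necator H16 in minimal medium, robotic 96-well format, 5 mM inducer, 30 °C. OD-normalised RFP fluorescence was read 6 h later and expressed as relative induction (%) = 100 × (FL compound − FL uninduced)/(FL primary inducer − FL uninduced); mean of n=4. Cognate pairs (100% by definition) omitted.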

SMILES	relative induction of RFP reporter
C=C(CC(=O)O)C(=O)O [itaconate]	-0.257%
O=C(O)CCO [3-hydroxypropanoate]	3.75%
O=C(O)C(O)C(O)C(=O)O (configuration not stated) [tartrate]	-0.132%
CC(=O)C(C)O (configuration not stated) [acetoin]	-0.507%
O=C(O)C1CCCCC1 [cyclohexane-1-carboxylate]	-0.348%
OC1OC[C@H](O)[C@H](O)[C@H]1O (mixture of isomers) [L-arabinose]	-0.0273%
O=C(O)C(=O)c1ccccc1 [phenylglyoxylate]	-1.44%
O=C(O)c1ccc(O)c(O)c1 [3,4-dihydroxybenzoate]	-1.27%
O=C(O)c1ccccc1 [benzoate]	-0.947%
N[C@@H](Cc1ccc(O)cc1)C(=O)O [L-tyrosine]	-1.24%
O=C(O)CS(=O)(=O)O [sulfonatoacetate]	-0.372%
O=CO [formate]	0.208%
Nc1ccccc1C(=O)C[C@H](N)C(=O)O [L-kynurenine]	0.521%
O=C(O)c1ccccc1O [salicylate]	-0.51%
O=c1[nH]c(=O)c2nc[nH]c2[nH]1 [xanthine]	1.27%
N[C@@H](Cc1ccccc1)C(=O)O [L-phenylalanine]	-1.24%

system: PcaQ/P_H16_RS30145 3,4-dihydroxybenzoate biosensor (pEH161); test: as above; conditions: inducer concentration 5 mM; 6 h; Cupriavidus necator H16; minimal medium + 0.4% gluconate
Experimental: as §1

SMILES	relative induction of RFP reporter
C=C(CC(=O)O)C(=O)O [itaconate]	-0.0579%
O=C(O)CCO [3-hydroxypropanoate]	-0.224%
O=C(O)C(O)C(O)C(=O)O (configuration not stated) [tartrate]	0.0285%
CC(=O)C(C)O (configuration not stated) [acetoin]	-0.169%
O=C(O)C1CCCCC1 [cyclohexane-1-carboxylate]	-0.211%
OC1OC[C@H](O)[C@H](O)[C@H]1O (mixture of isomers) [L-arabinose]	-0.0772%
O=C(O)C(=O)c1ccccc1 [phenylglyoxylate]	-0.114%
C=CC(=O)O [acrylate]	-0.175%
N[C@@H](Cc1ccc(O)cc1)C(=O)O [L-tyrosine]	0.392%
NCCC(=O)O [β-alanine]	-0.208%
O=C(O)CS(=O)(=O)O [sulfonatoacetate]	-0.165%
O=CO [formate]	-0.0432%
Nc1ccccc1C(=O)C[C@H](N)C(=O)O [L-kynurenine]	-0.136%
O=C(O)c1ccccc1	0.00574%
O=C(O)c1ccccc1O [salicylate]	-0.391%
O=c1[nH]c(=O)c2nc[nH]c2[nH]1 [xanthine]	-0.198%
N[C@@H](Cc1ccccc1)C(=O)O [L-phenylalanine]	-0.267%

system: PhgR/P_H16_RS05530 phenylglyoxylate biosensor (pEH155); test: as above; conditions: inducer concentration 5 mM; 6 h; Cupriavidus necator H16; minimal medium + 0.4% gluconate
Experimental: as §1

SMILES	relative induction of RFP reporter
C=C(CC(=O)O)C(=O)O [itaconate]	-0.453%
O=C(O)CCO [3-hydroxypropanoate]	-0.286%
O=C(O)C(O)C(O)C(=O)O (configuration not stated) [tartrate]	-0.242%
CC(=O)C(C)O (configuration not stated) [acetoin]	-0.461%
O=C(O)C1CCCCC1 [cyclohexane-1-carboxylate]	-0.472%
OC1OC[C@H](O)[C@H](O)[C@H]1O (mixture of isomers) [L-arabinose]	-0.169%
O=C(O)c1ccc(O)c(O)c1 [3,4-dihydroxybenzoate]	-0.535%
C=CC(=O)O [acrylate]	-0.587%
O=C(O)c1ccccc1 [benzoate]	-0.295%
N[C@@H](Cc1ccc(O)cc1)C(=O)O [L-tyrosine]	-0.239%
NCCC(=O)O [β-alanine]	-0.344%
O=C(O)CS(=O)(=O)O [sulfonatoacetate]	-0.406%
O=CO [formate]	-0.511%
Nc1ccccc1C(=O)C[C@H](N)C(=O)O [L-kynurenine]	-0.296%
O=C(O)c1ccccc1O [salicylate]	-0.369%
O=c1[nH]c(=O)c2nc[nH]c2[nH]1 [xanthine]	-0.06%
N[C@@H](Cc1ccccc1)C(=O)O [L-phenylalanine]	-0.485%

system: SauR/P_H16_RS13695 sulfonatoacetate biosensor (pEH157); test: as above; conditions: inducer concentration 5 mM; 6 h; Cupriavidus necator H16; minimal medium + 0.4% gluconate
Experimental: as §1

SMILES	relative induction of RFP reporter
C=C(CC(=O)O)C(=O)O [itaconate]	0.0423%
O=C(O)CCO [3-hydroxypropanoate]	-0.00696%
O=C(O)C(O)C(O)C(=O)O (configuration not stated) [tartrate]	0.033%
CC(=O)C(C)O (configuration not stated) [acetoin]	-0.0229%
O=C(O)C1CCCCC1 [cyclohexane-1-carboxylate]	0.0396%
OC1OC[C@H](O)[C@H](O)[C@H]1O (mixture of isomers) [L-arabinose]	-0.00743%
O=C(O)C(=O)c1ccccc1 [phenylglyoxylate]	0.0193%
O=C(O)c1ccc(O)c(O)c1 [3,4-dihydroxybenzoate]	0.0892%
C=CC(=O)O [acrylate]	0.114%
O=C(O)c1ccccc1 [benzoate]	-0.0427%
N[C@@H](Cc1ccc(O)cc1)C(=O)O [L-tyrosine]	0.00275%
NCCC(=O)O [β-alanine]	-0.0116%
O=CO [formate]	0.0555%
Nc1ccccc1C(=O)C[C@H](N)C(=O)O [L-kynurenine]	0.00419%
O=C(O)c1ccccc1O [salicylate]	0.0177%
O=c1[nH]c(=O)c2nc[nH]c2[nH]1 [xanthine]	0.0306%
N[C@@H](Cc1ccccc1)C(=O)O [L-phenylalanine]	-0.0265%
